From PubChem BioAssay
“And” between values parts separate entries of the source, which are not always exact repeats. Equal values may be shown once. The source made the active and inactive calls.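 Rule for the calls, unless noted: active = inhibition at or above 50% relative to wild type and mutant plate controls; inactive = inhibition below 50%.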

Experiments:
[1] = inhibitors of TNFa-induced NFkB p65 translocation, primary screen, imaging, HUVEC, MLSMR starter and 10KST1 sets (AID 438;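 active = inhibition above 20% together with a positive visual image hit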;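 note: compound added about 3h40 before a 20 min TNFalpha stimulation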;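 for inhibition: signal is the nuclear over cytoplasmic p65 intensity ratio per well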); settings: HUVEC TNFa-induced p65 nuclear translocation; cell count: measured here: nuclei count (cytotoxicity indicator), at 2.08 µM; inhibition: at 2 µM, stronger effect = higher value, 0% TNFa-plus-vehicle, 100% no-TNFa wells
[2] = inhibitors of mutant huntingtin aggregation, primary screen, imaging, exon1htt(103Q)mCFP cells, high-content imaging (AID 483;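 active = visual image review flags a hit and inhibition of aggregation exceeds 20%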;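 note: compound exposure lasted 3 days before fixation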;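 for nuclei count: percent of the per-plate median nuclei count of sample wells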); settings: exon1htt(103Q)mCFP cell line, aggregate imaging, at 2 µM; inhibition of aggregation: stronger effect = higher value; nuclei count: measured here: cell count, toxicity
[3] = inhibitors of E-selectin induction by TNFa, primary screen, imaging, HUVEC, immunofluorescence, MLSMR starter and 10KST1 sets (AID 487;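 active = visually confirmed hit in the image check and inhibition above 20%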;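 for inhibition: signal is fraction of cell area covered by stained E-selectin grains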;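 for nuclei count: 100% = median nuclei count of all wells on the same plate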); settings: HUVEC TNFalpha-induced E-selectin immunofluorescence imaging, at 2 µM; inhibition: stronger effect = higher value; nuclei count: measured here: cell number, toxicity
[4] = DUSP6 inhibitors restoring Erk phosphorylation by chemical complementation, primary imaging in DUSP6-transfected HeLa (AID 609;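 active = compounds giving at least 50% inhibition in the cell-based MKP-3 phosphatase rescue imaging test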;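 for inhibition: phospho-Erk level distribution per well compared with pooled transfected vehicle control wells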); settings: HeLa MKP-3 transfected, phospho-Erk imaging KS statistic, at 10 µM, cells stimulated with TPA for 15 min
[5] = target: Dual specificity protein phosphatase 6 (Homo sapiens) (UniProt Q16828); test: as above; settings: HeLa MKP-3 transfected, phospho-Erk imaging KS statistic; at 10 µM; stronger effect = higher value; cells stimulated with TPA for 15 min
[6] = target: Voltage-gated potassium channel subunit beta-2 (Rattus norvegicus) (UniProt P62483); test: KvBeta enzyme negative modulators, primary screen, biochemical, NADPH fluorescence (AID 622;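 active = fluorescence slope higher than the sample average by over 3 SD, cut at about -0.22 in these data, passing the limit was not always enough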;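 note: slope of raw intensity against log time taken from 70 to 1610 s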); settings: recombinant KvBeta, 4-cyanobenzaldehyde reduction, at 10 µM, stronger effect = higher value
[7] = target: Voltage-gated potassium channel subunit beta-2 (Rattus norvegicus) (UniProt P62483); test: KvBeta positive modulators, primary screen, biochemical, NADPH fluorescence (AID 623;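 active = NADPH fluorescence slope more negative than the mean of all samples by about 3 SD, 99.7% confidence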;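 note: fluorescence intensity change per second fitted from 20 to 320 s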); settings: Recombinant KvBeta, NADPH fluorescence decrease slope, 10 min; at 10 µM; stronger effect = lower value
[8] = target: Alpha-2C adrenergic receptor (Homo sapiens) (UniProt P18825); test: modulators of alpha2C/GIRK thallium flux, primary screen, cell-based, HEK293 alpha2C/GIRK1/2 (AID 624;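 active = fluorescence slope after compound addition differing from the mean of all screened samples at 99.7% confidence, in either direction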;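 note: slope of fluorescence ratio to pre-addition baseline per second over 15 to 24 s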); settings: thallium flux BTC fluorescence, at 10 µM, actives lie on both sides
[9] = inhibitors of larval lipid processing in zebrafish, primary screen, whole organism, PED6 fluorescence, gall bladder and intestine (AID 686;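 active = a full or partial loss of lipid-probe fluorescence in the fish gall bladder, intestine or both, judged by eye; inactive = no fluorescence loss, or compound toxic to the fish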;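 note: larvae 5 to 7 days old with five fish per well; signal comes from phospholipase A2 cleavage of quenched PED6 carried via bile; overnight exposure to compound and PED6 before scoring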); settings: Zebrafish larvae PED6 lipid processing, fluorescence scoring; screened at 20 µM (by protocol)
[10] = inhibitors of Chlamydomonas gravitaxis, primary screen, whole organism, Chlamydomonas reinhardtii, WT vs cilia-less mutant, absorbance, 96-well (AID 463189); settings: OD600 absorbance, 2 days, at 10 µM, stronger effect = higher value;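 note: 0% = wild type cc124 cells in DMSO and 100% = ciliumless bld1 mutant cells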
[11] = inhibitors of Sendai virus-induced IRF3 signaling, primary screen, TLR/RLR signaling modifier project, cell-based, Sendai virus stimulus, luciferase, 10K MLSCN set (AID 602276;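 active = inhibition at or above 50% at 10 µM; inactive = inhibition below 50%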;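 note: firefly luciferase from ISG56 promoter only with Renilla not read in this screen; 0% = Sendai virus plus DMSO and 100% = medium plus DMSO without virus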); settings: HEK293 RL24 IRF3 luciferase reporter, at 10 µM, stronger effect = higher value
[12] = inhibitors of poly I:C-induced TLR3 signaling, primary screen, cell-based, poly I:C stimulus, luciferase, 10K MLSCN set (AID 602277;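 active = inhibition of the reporter signal at or above 50%; inactive = inhibition below 50%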); settings: HEK293-TLR3 RL24 IRF3 luciferase reporter, at 10 µM, stronger effect = higher value
[13] = measured here: cell density z-score
[14] = measured here: nuclear c-Myc green intensity z-score
[15] = measured here: nuclear pErk red intensity z-score, stronger effect = higher value

Dual specificity protein phosphatase 6 (Homo sapiens), sequence (Q16828 whole entry, looked up): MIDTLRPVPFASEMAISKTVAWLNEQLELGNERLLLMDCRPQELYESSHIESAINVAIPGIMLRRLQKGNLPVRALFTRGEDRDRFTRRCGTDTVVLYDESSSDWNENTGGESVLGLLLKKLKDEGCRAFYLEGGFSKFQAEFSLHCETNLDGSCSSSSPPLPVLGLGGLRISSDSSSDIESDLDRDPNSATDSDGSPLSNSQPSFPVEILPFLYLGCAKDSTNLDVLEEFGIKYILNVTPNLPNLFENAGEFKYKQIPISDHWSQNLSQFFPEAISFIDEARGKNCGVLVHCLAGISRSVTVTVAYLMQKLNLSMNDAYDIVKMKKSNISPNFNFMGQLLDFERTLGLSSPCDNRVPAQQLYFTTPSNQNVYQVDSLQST
Alpha-2C adrenergic receptor (Homo sapiens), sequence (P18825 whole entry, looked up): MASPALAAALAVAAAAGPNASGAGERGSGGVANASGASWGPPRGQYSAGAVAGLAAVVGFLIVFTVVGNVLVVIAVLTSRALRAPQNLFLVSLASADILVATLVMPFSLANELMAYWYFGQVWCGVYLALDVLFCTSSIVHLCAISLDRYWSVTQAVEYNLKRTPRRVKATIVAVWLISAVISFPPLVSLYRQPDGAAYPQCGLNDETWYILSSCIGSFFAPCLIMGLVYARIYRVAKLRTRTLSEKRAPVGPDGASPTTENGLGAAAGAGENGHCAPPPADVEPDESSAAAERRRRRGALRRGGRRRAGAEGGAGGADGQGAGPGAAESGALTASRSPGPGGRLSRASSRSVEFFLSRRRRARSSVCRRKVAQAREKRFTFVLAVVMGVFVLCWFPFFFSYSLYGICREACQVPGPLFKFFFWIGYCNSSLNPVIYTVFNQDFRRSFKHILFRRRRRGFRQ
Voltage-gated potassium channel subunit beta-2 (Rattus norvegicus), sequence (P62483 whole entry, looked up): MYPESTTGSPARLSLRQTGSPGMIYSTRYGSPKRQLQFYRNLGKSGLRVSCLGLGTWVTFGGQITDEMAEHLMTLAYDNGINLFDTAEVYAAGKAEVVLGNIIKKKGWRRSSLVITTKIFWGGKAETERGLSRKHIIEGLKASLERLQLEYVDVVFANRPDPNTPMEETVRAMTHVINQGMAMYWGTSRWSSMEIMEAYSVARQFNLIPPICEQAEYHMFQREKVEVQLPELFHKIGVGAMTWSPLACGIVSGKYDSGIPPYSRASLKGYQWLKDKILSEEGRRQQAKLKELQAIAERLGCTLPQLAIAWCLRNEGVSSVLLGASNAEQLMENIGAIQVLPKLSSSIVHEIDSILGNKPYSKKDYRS

Compound	cell count [1]	inhibition [1]	inhibition of aggregation [2]	nuclei count [2] [%]	inhibition [3]	nuclei count [3] [%]	z-score [4, 13]	z-score [4, 14]	z-score [4, 15]	inhibition [5]	fluorescence slope [6]	NADPH fluorescence slope [7]	slope [8]	outcome [9]	inhibition [10]	inhibition [11]	inhibition [12]
C[C@@H]1C[C@H]2[C@@H]3CCC4=CC(=O)C=C[C@]4(C)[C@@]3(F)[C@@H](O)C[C@]2(C)[C@@]1(O)C(=O)COP(=O)(O)O	525	-10.3% (inactive)	-19.8% (inactive)	49.4	-15.3% (inactive)	98.8	0.835	0.378	-0.291	25.1% (inactive)	-0.516 (inactive)	-5.2e-05 (inactive)	0.00437 (inactive)	inactive	31.6% (inactive)	-1.94% (inactive)	31.9% (inactive)
Cc1c(CCC#N)c(N2CCN(C3CCCCC3)CC2)n2c(nc3ccccc32)c1C#N	433	-14.4% (inactive)	14.6% (inactive)	98.9	-38.1% (inactive)	128	0.167	-0.385	-0.671	13.7% (inactive)	-0.236 (inactive)	-5.2e-06 (inactive)	0.00599 (inactive)	inactive	8.11% (inactive)	19.2% (inactive)	17.3% (inactive)
CN=c1sc2ccccc2n1CC(O)COCc1ccco1 (stereo not drawn)	575	0.4% (inactive)	6.5% (inactive)	98.5	-71.1% (inactive)	138	0.277	0.426	0.235	1.04% (inactive)	-0.302 (inactive)	-1.1e-05 (inactive)	0.00567 (inactive)	inactive	7.79% (inactive)	12.5% (inactive)	29.1% (inactive)
Nc1nc(N)c2nc(-c3ccccc3)c(N)nc2n1	640	-0.8% (inactive)	-9.9% (inactive)	107	-64.7% (inactive)	133	-0.982	-0.143	2.15	-11.9% (inactive)	-0.0137 (active)	-1.2e-05 (inactive)	0.00479 (inactive)	inactive	4.85% (inactive) and -8.55% (inactive)	12.2% (inactive)	34.5% (inactive)
C1CCC(C(CC2CCCCN2)C2CCCCC2)CC1 (stereo not drawn)	585	4.5% (inactive)	-15.7% (inactive)	101	0.5% (inactive)	138	0.673	1.64	0.659	8% (inactive)	-0.498 (inactive)	-1.1e-05 (inactive)	0.0027 (inactive)	inactive	162% (active)	33.8% (inactive)	36.5% (inactive)
Cn1c(=O)c2c(ncn2CCO)n(C)c1=O	575	3.2% (inactive)	-12.9% (inactive)	102	-46.8% (inactive)	114	-1.46	-1.4	-0.23	1.38% (inactive)	-0.45 (inactive)	-4.4e-05 (inactive)	0.00454 (inactive)	inactive	-9.91% (inactive)	14.7% (inactive)	34.5% (inactive)
c1ccc(Cc2nnc3n2CCCCC3)cc1	427	-7.4% (inactive)	0.9% (inactive)	104	-122% (inactive)	114	-1.13	-0.00465	-0.441	-0.608% (inactive)	-0.55 (inactive)	-4.5e-05 (inactive)	0.0052 (inactive)	inactive	22.9% (inactive)	13.8% (inactive)	22.9% (inactive)
CCOC(=O)C1CCN(c2nc3ccccc3nc2C(C#N)C(=O)OC(C)C)CC1 (stereo not drawn)	520	-11.5% (inactive)	-208% (inactive)	104	-90.1% (inactive)	128	-0.0557	0.253	-0.0521	-4.27% (inactive)	-0.341 (inactive)	-2.3e-08 (inactive)	0.00139 (inactive)	inactive	9.67% (inactive)	-15.8% (inactive)	-37.7% (inactive)
CC(C)(Oc1ccc(CCNC(=O)c2ccc(Cl)cc2)cc1)C(=O)O	649	-3% (inactive)	5.2% (inactive)	107	-101% (inactive)	135	-0.113	-1.08	-0.613	15.3% (inactive)	-0.452 (inactive)	-4.1e-05 (inactive)	0.00448 (inactive)	inactive	39.4% (inactive)	9.06% (inactive)	22.2% (inactive)
NS(=O)(=O)c1cc2c(cc1Cl)NC(C1C[C@H]3C=C[C@@H]1C3)NS2(=O)=O (stereo partly drawn)	536	-8.9% (inactive)	-11.7% (inactive)	102	6.1% (inactive)	120	0.229	0.164	0.0197	-6.41% (inactive)	-0.525 (inactive)	-1.3e-05 (inactive)	0.00377 (inactive)	inactive	20.5% (inactive)	-6.01% (inactive)	-8.05% (inactive)
CC(C)N=c1cc2n(-c3ccc(Cl)cc3)c3ccccc3nc-2cc1Nc1ccc(Cl)cc1	636	-2.8% (inactive)	-9.9% (inactive)	102	-163% (inactive)	126	-0.698	-0.296	0.758	-0.493% (inactive)	-0.535 (inactive)	-1.6e-05 (inactive)	0.00125 (inactive)	active; weak signal in gallbladder and intestine	157% (active)	-7.35% (inactive)	33.1% (inactive)
CC(=O)OCC(=O)[C@@]1(O)[C@H](C)C[C@H]2[C@@H]3CCC4=CC(=O)C=C[C@]4(C)[C@@]3(F)[C@@H](O)C[C@@]21C	499	-5.8% (inactive)	0.4% (inactive)	45.5	-54.1% (inactive)	112	-0.698	0.622	-0.569	-4.44% (inactive)	-0.495 (inactive)	-3.4e-05 (inactive)	0.00493 (inactive)	inactive	26.6% (inactive)	14.1% (inactive)	31.9% (inactive)
C#CCN(C)Cc1ccccc1	613	-8.1% (inactive)	11.2% (inactive)	96.3	-105% (inactive)	135	1.46	-0.921	-1.15	13.3% (inactive)	-0.461 (inactive)	-3.5e-05 (inactive)	0.00478 (inactive)	inactive	-8.12% (inactive) and 10.4% (inactive)	18.7% (inactive)	42.3% (inactive)
C[C@@H]1C[C@H]2[C@@H]3C[C@H](F)C4=CC(=O)C=C[C@]4(C)[C@@]3(F)[C@@H](O)C[C@]2(C)[C@@]1(O)C(=O)CO	647	-3.8% (inactive)	-18.8% (inactive)	42.3	-111% (inactive)	128	-1.38	0.0959	0.878	9.37% (inactive)	-0.535 (inactive)	-3.8e-05 (inactive)	0.00526 (inactive)	inactive	-6.12% (inactive)	-11.6% (inactive)	33.6% (inactive)
Cc1ccc2nc(C(F)(F)F)c(C#N)c(N)c2c1	451	-9.7% (inactive)	11% (inactive)	77.3	-14.1% (inactive)	90.7	-0.557	-0.479	-0.0348	1.75% (inactive)	-0.49 (inactive)	-2e-05 (inactive)	0.00524 (inactive)	inactive	-8.78% (inactive)	20% (inactive)	-10.8% (inactive)
c1ccc2c(CC3=NCCN3)cccc2c1	547	-0.9% (inactive)	-4.4% (inactive)	90.2	-43.3% (inactive)	118	-0.259	-0.0766	1	9.37% (inactive)	-0.503 (inactive)	-6.8e-05 (inactive)	0.00554 (inactive)	inactive	-6.08% (inactive)	12.4% (inactive)	36.7% (inactive)
Cc1nc(-c2coc3cc(OCC(=O)O)ccc3c2=O)cs1	642	-9% (inactive)	16.4% (inactive)	100	-136% (inactive)	114	-0.205	0.979	0.055	11.9% (inactive)	-0.552 (inactive)	-4.6e-05 (inactive)	0.00509 (inactive)	inactive	29.5% (inactive)	20.3% (inactive)	15.4% (inactive)
O=c1oc2cc(O)ccc2c2oc3cc(O)ccc3c12	610	3.6% (inactive)	11.2% (inactive)	78.7	-22% (inactive)	112	0.528	1.66	-1.32	25.7% (inactive)	-0.398 (inactive)	-1e-05 (inactive)	0.00469 (inactive)	inactive	6.48% (inactive)	12.4% (inactive)	41.2% (inactive)
O=C(NC1CCS(=O)(=O)C1)N1CCCCC1 (stereo not drawn)	486	0.6% (inactive)	-3.3% (inactive)	106	-68.8% (inactive)	126	-0.342	1.35	0.612	1.6e-07% (inactive)	-0.485 (inactive)	-6.6e-05 (inactive)	0.00544 (inactive)	inactive	-28.4% (inactive)	11.2% (inactive)	18.8% (inactive)
